From PubChem BioAssay
VP16 counter = Gal4-VP16 reporter inhibition counter-screen; AID 2546; Potency, µM (series often up to 53.6 µM), for the others: top-dose activity, negative = inhibition, actives largely listed as inhibitors; Drosophila S2 Gal4-VP16 UAS-luciferase, luminescence, 20 h; 310,000 tested, 3.5% active;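 further: Gal4-VP16 expression switched on by copper sulfate through the metallothionein promoter; potency means the concentration at half of the fitted maximal effect; nearly all actives have a fitted effect of over 50% in size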
RORg inh = blocks mouse ROR gamma transcriptional activity. P51450. Potency, µM (titrated, usually from 53.6 µM), for inactives: top-dose activity change, negative = inhibition, hits mostly inhibitors. Drosophila S2 Gal4-RORgamma UAS-luciferase reporter, 20 h. 310,000 tested, 5.4% active; further: potency means the concentration at half of the fitted maximal effect; nearly all actives have a fitted effect of over 60% in size
Target sequence (P51450 whole entry, looked up, the tested form may be a part): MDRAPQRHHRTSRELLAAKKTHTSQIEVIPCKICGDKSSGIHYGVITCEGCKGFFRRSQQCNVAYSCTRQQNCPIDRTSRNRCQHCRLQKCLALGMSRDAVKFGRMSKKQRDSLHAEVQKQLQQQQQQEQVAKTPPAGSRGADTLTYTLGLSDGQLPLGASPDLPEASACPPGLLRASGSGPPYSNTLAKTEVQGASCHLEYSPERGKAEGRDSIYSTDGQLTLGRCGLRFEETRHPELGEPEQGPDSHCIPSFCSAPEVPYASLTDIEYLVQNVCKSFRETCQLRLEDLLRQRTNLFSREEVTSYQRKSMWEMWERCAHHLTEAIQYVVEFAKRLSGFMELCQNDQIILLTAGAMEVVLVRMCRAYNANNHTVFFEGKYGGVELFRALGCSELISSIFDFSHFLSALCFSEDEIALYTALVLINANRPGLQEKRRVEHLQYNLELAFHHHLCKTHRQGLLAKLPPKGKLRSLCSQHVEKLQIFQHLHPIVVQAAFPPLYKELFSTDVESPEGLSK
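Compounds are pin-transferred onto Drosophila Schneider cells expressing a copper-inducible Gal4–ROR gamma transactivation domain fusion. After 1 hr, copper sulfate is added to 700 uM final; luciferase is read 20 hr later.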
TSHR antag = blocks TSH signaling through the human TSH receptor. P16473. 330,000 tested, 0.2% active. activity change, negative = inhibition, % at 11.5 µM. TSHR-expressing cells, TSH-stimulated cAMP HTRF, 2 h; stronger effect = lower value;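 active means activity change below a set negative limit, meaning inhibition stronger than a set level, cut at about -70% in these data; inconclusive means activity change between two set negative limits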
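Antagonism was scored as loss of TSH-driven cAMP in TSHR cells, stimulated with 4nM TSH (EC80) for 2 hours at 37 deg C and detected by homogeneous HTRF competition immunoassay.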
ELG1 repair inh = ELG1-dependent DNA repair inhibition; Potency, µM (titrated, usually from 46.1 µM), for inactives: at the highest dose activity change, negative = inhibition, actives largely listed as inhibitors; HEK293T ELG1-luciferase reporter, luminescence, 16 h; DNA damage induced by 5-fluorouridine; 330,000 tested, 2.3% active; further: potency means the concentration at half of the fitted maximal effect; nearly all actives have a fitted effect of over 55% in size
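In this reporter screen, reduction of luminescence relative to DMSO vehicle indicated activity. Compounds and 5-fluorouridine were added together to 2,000 cells per well, incubated for 16 hr at 37 °C, then developed with ONE-Glo.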
B2AR arrestin = agonists driving beta-arrestin recruitment to human beta2-adrenergic receptor | beta-arrestin recruitment to beta2AR, cell-based reporter | Potency, µM (series often up to 46.1 µM), without a hit: top-dose activation, hits mostly activators | 330,000 tested, 0.02% active | AID 492947;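 further: potency means the concentration at half of the fitted maximal effect; 0% = DMSO controls and full agonism = EC100 isoproterenol or metaproterenol; nearly all actives have a fitted effect of over 65% in size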
An asterisk follows results filed as active; ? = inconclusive; · = no result given; [ ] = remark or other dose. A selection: hits, their analogues and other compounds. The true share with any hit is near 7.5%. Unless noted, the call rests on the fitted dose curve; in most records, active means well fitted curve in the direction sought with a large enough effect; inconclusive means small, poorly fitted or top-dose-only effect, or another doubt; inactive means no such curve, though single readings can be large; an effect the other way counts as inactive or inconclusive. Unless noted, on the % scale 0 is the no-effect control and ±100 the full control effect.

SMILES | VP16 counter | RORg inh | TSHR antag | ELG1 repair inh | B2AR arrestin
N#C/C(=C(/O)CSc1nnc(Cc2cccs2)n1C1CCCCC1)c1nc2ccccc2[nH]1 | -0.1% | -23.1% | -8.3 | ? | -0.9%
CCOc1cc(/C=N/NC(N)=O)ccc1OCC(=O)Nc1ccc(C)c(C)c1 | -5.2% | -2.6% | -7.4 | ? | -0.6%
CNC(=S)N1N=C(c2ccc(OC)cc2)CC1c1ccc(N(C)C)cc1 (centres undefined) | ? | 12.6µM* | -6.4 | -30.0% | 0.7%
CCCCNC(=S)N/N=C/c1cc(C)ccc1C | 3.16µM* | 1.78µM* | -8.4 | -10.3% | 0.4%
CC1CCCN(C(=O)c2ccc3c(=O)n(C4CCCC4)c(=S)[nH]c3c2)C1 (centres undefined) | -14.3%[10 µM] | 9.9% | -7.2 | ? | -0.1%
CN(Cc1cccs1)C(=O)c1ccc(Cl)c(S(=O)(=O)N2CCCCCC2)c1 | · | · | -12.8 | 20.6µM* | -0.2%
O=C(c1csnn1)N1CCC2(CCN(Cc3cc(C(F)(F)F)cc(C(F)(F)F)c3)CC2)CC1 | 2.3% | -8.9% | · | · | ·
Cc1nc(C2COc3ccccc3O2)sc1C(=O)O (centres undefined) | 3.1% | -2.5% | -4.9 | ? | -0.2%
Cc1noc(C)c1COc1ccccc1C(=O)N1CCN(c2cccc(Cl)c2)CC1 | · | · | -10.7 | 9.2µM* | -2.9%
CC(C)Cn1nnnc1S(=O)(=O)CC#N | 1.0% | 3.6% | · | · | ·
CCOC(=O)C1CCCN(CC(=O)Nc2c(C(=O)OC)[nH]c3ccc(Br)cc23)C1 (centres undefined) | ? | 7.0% | -0.1 | 16.4µM* | 0.5%
O=C(Nc1ccc(Cl)cc1)c1nc[nH]c1C(=O)NCCCNC(=O)c1[nH]cnc1C(=O)Nc1ccc(Cl)cc1 | · | · | -15.0 | 2.59µM* | 0.1%
CC(C)C(C)(C#N)NC(=O)CSc1nc2scc(-c3ccco3)c2c(=O)n1-c1ccccc1 (centres undefined) | 5.6% | 11.6% | -0.9 | ? | 0.0%
Cc1nc2ccccn2c1C(=O)/C=C/c1ccc(F)cc1 | ? | 8.91µM* | -1.0 | ? | -0.8%
CN1CCN(C(c2cccc(Cl)c2)c2ccccc2Cl)CC1 (centres undefined) | -2.8% | -21.8% | 17.3 | -10.5% | -0.6%
S=c1[nH]nc(-c2cc3ccccc3o2)n1Cc1ccccc1 | 1.78µM* | 0.631µM* | -10.1 | 0.4% | -0.9%
CC(C)(C)c1ccccc1NC(=O)c1cc(-c2ccncc2)nc2ccccc12 | · | · | 34.3 | 16.4µM* | -0.2%
COc1cc(NC(=S)NCC2CCCO2)c(OC)cc1Cl (centres undefined) | 17.8µM* | 10µM* | -13.9 | -10.1% | -0.3%
CCc1nonc1NC(=O)c1oc2ccc(F)cc2c1C | -2.4% | 16.7% | -2.1 | ? | -0.2%
O=C(c1cnccn1)N1CCC2(CC1)CN(c1ccncc1)C2 | -7.0% | -6.5% | · | · | ·
O=C1COc2ccc(C(=O)COc3ccc(Cl)cc3Br)cc2N1 | · | · | -14.6 | -25.6% | -0.3%
Cc1ccc(F)cc1CNC(=O)C1CCC(=O)N(C2CC2)C1 (centres undefined) | -0.4% | -21.5% | 2.4 | ? | -0.8%
COc1cc(OC)c(C(=O)Nc2cc(Cl)ccc2-n2cncn2)cc1OC | · | · | · | ? | -0.1%
COc1ccc(-c2cc3nc(C)cc(N)n3n2)cc1 | 10µM* | 11.2µM* | -10.9 | ? | -0.3%
O=C(N/N=C/c1ccc[nH]1)c1ccc(COc2cccc3cccnc23)cc1 | 14.1µM* | 12.6µM* | -11.3 | ? | -0.2%
SMILES | VP16 counter | RORg inh | TSHR antag | ELG1 repair inh | B2AR arrestin
CCCC[C@@H]1CNC(=S)N1CCC12CC3CC(CC(C3)C1)C2 | 3.16µM* | 0.562µM* | -5.2 | 1.4% | -0.2%
CCN1CCN(c2ccc(N3CCN(C(=O)c4ccc(Br)o4)CC3)nn2)CC1 | · | · | 5.1 | 17.0% | 0.2%
CCOc1ccccc1NC(=O)C(OC(=O)c1ccc(O)cc1)c1ccccc1 (centres undefined) | ? | 17.8µM* | 2.9 | ? | -1.0%
C/C(=N\NC(=S)NC(C)C)c1ccco1 | 4.47µM* | ? | 25.7 | 11.3% | ?
CNC(=S)N1N=C(c2ccc(Br)cc2)CC1c1ccc(Br)cc1 (centres undefined) | 2.9% | -22.7% | -25.9 | 5.8µM* | 0.3%
Cc1ccc(NS(=O)(=O)c2ccc(-c3coc(C)n3)cc2)c(Br)c1 | -18.5% | ? | -8.3 | -0.1% | -0.6%
C=CCNC(=O)/C(C#N)=C/c1c(C)nn(-c2ccccc2)c1Cl | 12.6µM* | ? | -5.4 | -21.1% | 10.1%
COc1ccc(NC(=O)c2cc(C(C)C)on2)c(OC)c1 | 7.08µM* | ? | -0.2 | ? | 0.2%
C=CCn1c(=NC(=O)c2cc(-c3cccs3)nc3ccccc23)sc2cc(S(N)(=O)=O)ccc21 | -28.6% | ? | -11.8 | 18.4µM* | 2.7%
CCn1c(SCc2cccc(F)c2)nnc1-c1ccncc1 | 0.4% | -11.7% | 21.8 | 2.59µM* | -0.4%
O=C(NNC(=S)Nc1ccccc1C(F)(F)F)c1cccnc1 | -14.2% | -22.3% | 12.6 | 6.6% | 0.5%
O=C(Nc1ccccc1)N1N=C(c2ccc(F)cc2)CC1c1ccc(F)cc1 (centres undefined) | 0.9% | 34.0% | -11.9 | -16.5% | 0.1%
O=C(c1ccc(-c2nc3ccccc3s2)s1)N1CCOCC1 | ? | 4.47µM* | -7.8 | ? | 0.2%
COC(=O)C1=C(C(=O)OC)SC2(S1)C(C(=O)OC)=C(C(=O)OC)SC1=C2c2cc(C)ccc2NC1(C)C | ? | 4.47µM* | 15.6 | -3.1% | 0.1%
Cc1onc(-c2c(F)cccc2Cl)c1C(=O)NC1C(=O)N2C1SC(C)(C)C2C(=O)O (centres undefined) | 1.2% | -14.4%[10 µM] | · | · | ·
O=C(Nc1cccnc1Cl)C1CCCN(c2ncnc3c2nc2n3CCCCC2)C1 (centres undefined) | -12.0% | 25.7% | 27.9 | 14.6µM* | 0.0%
COC(=O)c1ccc(C(NC(=O)OCc2ccccc2)/C(C)=C/[C@@H](C)C(=O)NCc2nc3ccccc3s2)cc1 (some centres undefined) | -1.1% | 43.5% | · | · | ·
O=C(CSc1nnc(-c2cnccn2)n1Cc1ccco1)c1ccc(Cl)cc1 | ? | 10µM* | 3.0 | 2.4% | -0.2%
Cc1nc2cc(-c3cccc(Cl)c3)nn2c(N2CCN(C(=O)c3ccco3)CC2)c1C | 5.6% | 12.3% | 4.0 | ? | 0.0%
NC(=O)C(=O)NN=C1C2CC3CC(C2)CC1C3 | 6.8% | -14.8% | -1.6 | 14.2% | -0.2%
Fc1ccccc1NC(=S)N/N=C/c1ccccc1Br | 4.47µM* | 3.16µM* | 6.4 | ? | -0.9%
COc1ccc(S(=O)(=O)Oc2c(OC)cc(C(=S)N3CCOCC3)cc2OC)cc1 | 1.7% | -5.9% | -2.2 | -13.5% | 9.7%
CCNC(=S)N1CCN(C(c2ccccc2)c2ccccc2)CC1 | -3.5% | 44.6% | 10.8 | ? | -0.2%
O=[N+]([O-])c1ccc(NC(=S)NCCc2ccc(Cl)cc2)cc1 | 3.55µM* | 0.631µM* | -74.8* | -7.6% | -1.9%
COC(=O)[C@@]12CCCCN1[C@H](c1ccc(-c3ccc(C(C)=O)cc3)c(OC)c1)[C@@H]1C(=O)N(C)C(=O)[C@@H]12 | · | · | -0.5 | 10.1% | 0.4%
